# Whole data set: some 33,000 sequences, median “e-score” near -0.038, cut for the highest 2% near 0.33. For the sample, the highest values were picked, then their nearest neighbours and some sequences at random.
# Molecular target: T1, GST-Rok-C97-191 (Bacillus subtilis subsp. subtilis str. …, UniProt O34857 97-191)
# T1 sequence: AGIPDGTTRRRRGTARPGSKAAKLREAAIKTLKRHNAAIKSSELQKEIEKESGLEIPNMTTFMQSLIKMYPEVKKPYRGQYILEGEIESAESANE
# Assay: protein binding microarray; Rok is a gene silencer of Bacillus subtilis; high values mean tight binding
# Conditions: protein: recombinant; tags: GST (pTH5325, pDEST15-Magic modified); dsDNA, one strand shown
# Outline: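 Every oligonucleotide joins a 25-mer constant primer to a 35-mer variable part drawn from a de Bruijn sequence of order 10, so each non-palindromic 8-mer appears at least 32 times and each palindromic 8-mer 16 times. The preference for every 8-mer is reported as a unitless, rank-based enrichment score (E-score). This score spans 0.5 for the most favored 8-mer to −0.5 for the most disfavored.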
row,Sequence,binding signal [E-score]
1,CGTTATCA,0.165
2,AAATTATG,0.224
3,AATGTACA,0.34
4,GTATAAAA,0.32
5,CTTTTATC,0.0697
6,CAATTTAG,0.232
7,AAAATACG,0.266
8,TAACAGTA,0.342
9,TGGTAAAA,0.337
10,AATATAGT,0.337
11,ATATAGCG,0.349
12,GCTACTAA,0.229
13,ACGTCCTG,-0.0421
14,CTACAGTA,0.235
15,GGCTAGAC,-0.152
16,CTCTATCA,0.0167
17,TAGTAGAA,0.433
18,CTTCCTCA,-0.0806
19,TCCCTCGA,-0.0813
20,ACTTTGGA,-0.0486
21,GTAATACA,0.258
22,CTAGTATC,0.111
23,ATGTAAAG,0.164
24,GCTAGTAC,0.184
25,CAGTTATA,0.187
26,CAATCTAG,0.206

row,Sequence,binding signal [E-score]
1,TACGACAA,0.151
2,ATGATATA,0.386
3,CCATATTA,0.121
4,AGAGCGAA,-0.138
5,GGTAGAGA,0.173
6,AAGTACTG,0.145
7,TATGACGA,0.0683
8,AAATATTC,0.219
9,CTATTATA,0.329
10,AGTGGATG,-0.131
11,GTAATAGA,0.284
12,AAATGTAC,0.364
13,GTTAATTA,0.19
14,CATTAGTA,0.26
15,AAGTAGAA,0.363
16,AGATATCC,0.00982
17,CTAGCAAC,0.222
18,CATATTAC,0.22
19,CGACCAGC,-0.129
20,AACATCCT,0.0847
21,CTATCGTA,0.357
22,ATTTTCCA,0.105
23,AGTAGAGA,0.206
24,AAGTTTCC,0.148
25,ACTCTACA,0.108
26,CGAAGTCC,-0.0993

row,Sequence,binding signal [E-score]
1,ACAGGTTC,-0.0931
2,CATTGTAC,0.109
3,AGATTCTC,0.00255
4,GAAACTCC,0.0382
5,CAAACTAG,0.287
6,GCGCAATA,0.0439
7,GCTAGTAA,0.286
8,AGTAGGTA,0.4
9,ATAGTATA,0.334
10,GACTCATA,-0.063
11,GAATAGTA,0.325
12,GAAAGACA,-0.0886
13,CTACTGTA,0.384
14,CAAGTTGA,-0.0731
15,GAAAAACA,0.0708
16,GGTAAAAC,0.121
17,GACTACTA,0.373
18,GCAACTAC,0.239
19,CGCGCTAA,0.329
20,CACAAGAA,-0.0545
21,CAATGTTA,0.195
22,GTTACAGA,0.21
23,GAATATTC,0.339
24,CCTAGTAG,0.25
25,ATTATATC,0.384
26,CTAGAAAG,0.113

row,Sequence,binding signal [E-score]
1,CTCTATAA,0.0363
2,AGCGGACG,0.000189
3,AAAGCCAT,-0.088
4,CCAAACTC,-0.0249
5,CGAGTCCG,-0.192
6,AATCTAGT,0.282
7,AATACTAA,0.287
8,CTCTACTA,0.2
9,GACAGGGA,-0.0489
10,CCAACTAA,0.16
11,AAAGTAGA,0.298
12,AATAAAAA,0.295
13,ATAAAAAT,0.28
14,CAAAAGAG,-0.195
15,ATTGATAG,0.348
16,AACGGACC,-0.186
17,GCTTATAA,0.101
18,ATACTGAA,0.0579
19,GGAATCGA,0.209
20,ACCATATG,0.229
21,ATTGTATA,0.317
22,ATTCAGTC,0.00215
23,GCATAGAC,-0.0624
24,CATCATAG,0.00873
25,ATTTAGTA,0.4
26,AAACGTTA,0.0818

# Source: article PMC6212790, “How bacterial xenogeneic silencer rok distinguishes foreign from self DNA in its resident genome”
